Values joined by “and” are separate entries in the source; they are usually repeats but may differ in a detail not shown here. Identical values can stand only once. About 83,000 compounds went through this panel and 20% of them were active in at least one assay; those are over-represented in the sample as a whole.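 Negative percent growth values reflect cell death: -40 means 40% of the cells present at the start died, and -100 means all died.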 Active and inactive are the calls of the source. How the source made its calls: active means growth percent below 10; inactive means the rest.
Experiments:
Assay in all cases: NCI-60 one-dose screen, 48 h (100 = growth as untreated, 0 = no growth, -100 = all killed)
Details in all cases: 10 µM unless noted
T-47D breast = tested on: T-47D breast
BT-549 breast = tested on: BT-549 breast
MDA-MB-435 melanoma = tested on: MDA-MB-435 melanoma
SW-620 colon = tested on: SW-620 colon
MCF7 breast = tested on: MCF7 breast
HCT-116 colon = tested on: HCT-116 colon
HCC-2998 colon = tested on: HCC-2998 colon
KM12 colon = tested on: KM12 colon

Structure (SMILES)	growth (T-47D breast)	growth (BT-549 breast)	growth (MDA-MB-435 melanoma)	growth (SW-620 colon)	growth (MCF7 breast)	growth (HCT-116 colon)	growth (HCC-2998 colon)	growth (KM12 colon)
NC1=NC(c2ccccc2)N=C(Nc2ccccc2)N1 (configuration not stated)	98.4% (inactive) and 106% (inactive)	74.5% (inactive) and 83.4% (inactive)	18.2% (inactive) and 7.52% (active)	84.4% (inactive) and 94.5% (inactive)	13.7% (inactive) and 22% (inactive)	59.9% (inactive) and 44.6% (inactive)	93.6% (inactive)	26.1% (inactive) and 51.7% (inactive)
Nc1ccccc1SC1CC(=O)N(c2ccc(I)cc2)C1=O (configuration not stated)	82.3% (inactive)	91.6% (inactive)	91.8% (inactive)	93.3% (inactive)	86.5% (inactive)	95.3% (inactive)	103% (inactive)	79.1% (inactive)
COc1ccccc1OCC(O)CO (configuration not stated)	91.4% (inactive) and 105% (inactive)	107% (inactive)	76.7% (inactive) and 96.1% (inactive)	101% (inactive) and 109% (inactive)	94.1% (inactive) and 105% (inactive)	106% (inactive) and 102% (inactive)	95% (inactive) and 86.1% (inactive)	98% (inactive) and 108% (inactive)
OCCSc1ccc(Cl)cc1	101% (inactive) and 72.3% (inactive)	111% (inactive) and 94.7% (inactive)	103% (inactive) and 106% (inactive)	104% (inactive)	106% (inactive) and 89.3% (inactive)	110% (inactive) and 94.4% (inactive)	106% (inactive) and 108% (inactive)	117% (inactive) and 102% (inactive)
CSc1nc(N)c(N)c(N)n1	97.2% (inactive)	101% (inactive)	112% (inactive)	104% (inactive)	105% (inactive)	86.5% (inactive)	109% (inactive)	104% (inactive)
c1ccc2c[n+](Cc3ccc4ccccc4n3)ccc2c1	62.6% (inactive)	47.2% (inactive)	90.3% (inactive)	87.5% (inactive)	72.2% (inactive)	59.3% (inactive)	71.7% (inactive)	76.1% (inactive)
OCCCc1ccccc1	112% (inactive)	101% (inactive)	108% (inactive)	107% (inactive)	101% (inactive)	99.5% (inactive)	108% (inactive)	109% (inactive)
COc1ccc(CCn2cnn3c(=O)c4ccccc4nc3c2=O)cc1OC	113% (inactive) and 103% (inactive)	91.4% (inactive) and 114% (inactive)	103% (inactive) and 119% (inactive)	–	106% (inactive) and 100% (inactive)	99.4% (inactive) and 107% (inactive)	104% (inactive) and 111% (inactive)	94.4% (inactive) and 103% (inactive)
Cc1c(O)nc(N)[nH]c1=O	114% (inactive)	116% (inactive)	103% (inactive)	102% (inactive)	99% (inactive)	103% (inactive)	92.8% (inactive)	106% (inactive)
CCCC(=O)Oc1ccc(CC)cc1	90.9% (inactive)	107% (inactive)	107% (inactive)	111% (inactive)	92.4% (inactive)	101% (inactive)	102% (inactive)	102% (inactive)
N#Cc1c[nH]n2ccnc12	92.3% (inactive)	98.3% (inactive)	114% (inactive)	–	102% (inactive)	95.2% (inactive)	113% (inactive)	109% (inactive)
COC(=O)CCOc1ccccc1	103% (inactive)	91.7% (inactive)	109% (inactive)	107% (inactive)	89.3% (inactive)	103% (inactive)	91% (inactive)	102% (inactive)
CC(C)=NOC(C)C(=O)O (configuration not stated)	107% (inactive)	98% (inactive)	97.2% (inactive)	–	97% (inactive)	95.7% (inactive)	100% (inactive)	114% (inactive)
COC(=O)C(Cc1cn(C(C)=O)c2ccccc12)P(=O)(OC)OC (configuration not stated)	105% (inactive)	105% (inactive)	99.5% (inactive)	–	101% (inactive)	96.4% (inactive)	103% (inactive)	99.2% (inactive)
O=C(NC(CSSCC(NC(=O)OCc1ccccc1)C(=O)O)C(=O)O)OCc1ccccc1 (configuration not stated)	79.1% (inactive) and 82.4% (inactive)	109% (inactive) and 81.3% (inactive)	96% (inactive) and 100% (inactive)	94.3% (inactive) and 106% (inactive)	94.3% (inactive) and 93.2% (inactive)	98.4% (inactive) and 74.7% (inactive)	110% (inactive) and 96.2% (inactive)	95.4% (inactive) and 106% (inactive)
Cc1ccc(S(=O)(=O)n2ccnc2)cc1	96.8% (inactive)	122% (inactive)	108% (inactive)	109% (inactive)	99% (inactive)	98% (inactive)	102% (inactive)	95.8% (inactive)
NCCCCCC(=O)O	101% (inactive) [middle of 4 runs]	98.5% (inactive) and 107% (inactive) and 112% (inactive)	105% (inactive) [middle of 4 runs]	109% (inactive) and 98.2% (inactive) and 107% (inactive)	105% (inactive) [middle of 4 runs]	–	–	114% (inactive) [middle of 4 runs]
COC(=O)c1nc(=S)[nH]c(C(=O)OC)c1C(=O)c1ccccc1	107% (inactive)	124% (inactive)	107% (inactive)	–	94.2% (inactive)	126% (inactive)	116% (inactive)	114% (inactive)
CCOC(=N)c1ccc(C(=N)OCC)cc1	84% (inactive)	98.2% (inactive)	114% (inactive)	–	92.3% (inactive)	96% (inactive)	109% (inactive)	105% (inactive)
CCCC(=O)OCC(COC(=O)CCC)OC(=O)CCC	85.3% (inactive)	106% (inactive)	106% (inactive)	95.6% (inactive)	93.9% (inactive)	98.8% (inactive)	95.3% (inactive)	103% (inactive)
ON=C(C1CCCCC1)C1CCCCC1	87.3% (inactive)	108% (inactive)	103% (inactive)	–	93.3% (inactive)	100% (inactive)	109% (inactive)	95.5% (inactive)
COc1ccc2oc3cc(NCCN(C)C)ccc3c(=O)c2c1	80.6% (inactive) and 63.4% (inactive)	97.2% (inactive) and 93.9% (inactive)	85.8% (inactive) and 70.8% (inactive)	78% (inactive) and 55.4% (inactive)	84.4% (inactive) and 67.8% (inactive)	93.9% (inactive) and 54.1% (inactive)	97.4% (inactive) and 77.1% (inactive)	90.1% (inactive) and 79.8% (inactive)
Cc1nc(Nc2ccc(Cl)cc2)c2cnn(-c3ccccc3)c2n1	101% (inactive)	102% (inactive)	94.7% (inactive)	–	88.2% (inactive)	101% (inactive)	105% (inactive)	106% (inactive)
CCOC(=O)NC(N)=O	104% (inactive) and 107% (inactive)	96% (inactive) and 110% (inactive)	101% (inactive) and 99% (inactive)	–	103% (inactive) and 107% (inactive)	99.3% (inactive) and 99.5% (inactive)	103% (inactive)	112% (inactive)
Cc1cc(NC(=O)NC(=O)c2ccccc2N(C)C)ccc1Oc1ncc(Br)cn1	36.2% (inactive) and 52.2% (inactive)	17.5% (inactive) and 39.1% (inactive)	-27.4% (active) and 6.67% (active)	28.4% (inactive) and 33.9% (inactive)	16.5% (inactive) and 16.9% (inactive)	17% (inactive) and 21.8% (inactive)	1.35% (active) and 50.4% (inactive)	15.3% (inactive) and 32.1% (inactive)
C(=N\OCCc1ccccc1)/c1ccccn1	114% (inactive)	138% (inactive) and 102% (inactive)	109% (inactive) and 106% (inactive)	–	92.9% (inactive) and 105% (inactive)	112% (inactive) and 102% (inactive)	105% (inactive) and 104% (inactive)	113% (inactive) and 107% (inactive)
CC(=O)Oc1cc(C(C)C)c(OCCN(C)C)cc1C	90% (inactive) and 86.2% (inactive)	119% (inactive) and 100% (inactive)	99.2% (inactive) and 99.4% (inactive)	104% (inactive) and 100% (inactive)	109% (inactive) and 95.7% (inactive)	107% (inactive) and 102% (inactive)	99.6% (inactive) and 113% (inactive)	102% (inactive) and 110% (inactive)
CCN(CC)C(=S)SCCO	101% (inactive)	144% (inactive)	111% (inactive)	106% (inactive)	104% (inactive)	107% (inactive)	94.1% (inactive)	105% (inactive)
NCCSSC/C=C\CSSCCN	86.4% (inactive)	100% (inactive)	105% (inactive)	–	97.2% (inactive)	94.3% (inactive)	112% (inactive)	102% (inactive)
CC(=O)Oc1cc(C)c(OC(C)=O)c(C)c1C	82.2% (inactive)	117% (inactive)	105% (inactive)	105% (inactive)	91.3% (inactive)	112% (inactive)	105% (inactive)	101% (inactive)

— PubChem BioAssay (NCI)
